Measurements published in PubChem BioAssay.
Several values for one entry are separate records, joined by “and”; a condition that tells them apart may be missing. Identical values can stand only once. A structure can be active in one record and inactive in another. Activity calls are given as the source filed them.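 The calls were made as follows, unless noted: active = thallium flux through the channel raised or lowered by more than 3 SD from vehicle-only wells, actives on both sides; inactive = the rest.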

What was measured:
[1] = test system: Hepatitis C virus NS3 helicase; assay: HCV NS3 helicase inhibitors, primary screen, biochemical, fluorescence polarization, NIH Clinical Collection (AID 743270; call rule not given here); details: NS3 helicase binding to Cy5-dT15 DNA, stronger effect = higher value, concentration not given here
[2] = target: Single-stranded DNA-binding protein (Escherichia coli (strain K12)) (UniProt P0AGE0); assay: E. coli SSB displacement from DNA, counter-screen for HCV NS3 helicase inhibitor project, biochemical, fluorescence polarization, NIH Clinical Collection (AID 743271; in the data active = inhibition above about 28%); details: stronger effect = higher value, concentration not given here
[3] = fluorescence interference in NS3h assay format, artefact control for HCV NS3 helicase inhibitor project, biochemical, NIH Clinical Collection (AID 743272; call rule not given here;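 also: HCV NS3 helicase with a Cy5 labelled single stranded DNA probe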); details: fluorescence interference counterscreen, stronger effect = lower value
[4] = stimulators of nuclear beta-catenin in C2C12, primary screen, imaging, WNT3A-conditioned medium, mouse C2C12, NPC library (AID 1117326; in the data active = nuclear beta-catenin stimulation mostly above about 4.2%, no sharp cut-off; inactive = mostly below about 10%); details: stronger effect = higher value
[5] = stimulators of insulin release from INS-1E, primary screen, cell-based, 5 mM glucose, NPC library (AID 1117329;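 active = compound raises insulin release from rat beta cells at 5 mM glucose, no numeric limit stated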); details: rat INS-1E insulin secretion, at 10 µM, stronger effect = higher value
[6] = growth inhibition of GSK3B-pretreated HCT116 cells – cell-based, CellTiter-Glo, 0.2 to 20 µM (AID 1117336;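 active = compounds lowering colon cancer cell viability after pretreatment blocking the GSK3B kinase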); details: HCT116 viability after GSK3B inhibitor, at 20 µM, stronger effect = higher value
[7] = inhibition of endothelial tube formation, primary screen, imaging, VEGF stimulated, CD31 staining, tube area, NPC library (AID 1117340;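 active = compound that reduces growth-factor-driven endothelial tube area in a mixed cell culture, no cutoff stated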); details: VEGF-stimulated ADSC/ECFC co-culture, at 10 µM, stronger effect = higher value
[8] = glucagon-like peptide 1 release enhancers, primary assay, NCI-H716 cell line, NPC library (AID 1117341;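 active = compound raises GLP1 secretion from the human gut endocrine cells, with no numeric limit stated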); details: NCI-H716 cells, at 10 µM, stronger effect = higher value
[9] = HCT116 colon cancer cell growth inhibition, primary screen, CellTiter-Glo luminescence, NPC library (AID 1117342;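 active = compounds that lower survival of HCT116 colon cancer cells in the luminescence readout, no numeric limit stated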); details: at 20 µM (top of the series)
[10] = CellTiter-Glo luminescent readout of SW480 viability loss, NPC library primary (AID 1117343;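 active = compounds that lower viability of the colon cancer cells in the luminescence readout, with no numeric limit stated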); details: CellTiter-Glo luminescence; at 20 µM (top of the series)
[11] = decreased DLD-1 cellular survival, CellTiter-Glo luminescent readout, NPC compound collection, primary HTS (AID 1117346;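 active = compounds that lower survival of DLD-1 colon cancer cells in the luminescence readout, no cutoff given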); details: DLD-1 viability, CellTiter-Glo luminescence; at 20 µM (top of the series)
[12] = target: 6-phosphogluconate dehydrogenase, decarboxylating (Homo sapiens) (UniProt P52209); assay: 6PGD enzyme inhibitors, primary screen, biochemical, human, recombinant enzyme, NADPH absorbance (AID 1159550;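 active = at least 20% inhibition of 6-phosphogluconate dehydrogenase activity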); details: recombinant 6PGD, NADPH absorbance 341 nm; at 10 µM; stronger effect = higher value
[13] = sensitizers of A549 cells to miR-34 induction, primary screen, imaging, A549 dox-inducible miR-34, nuclei and caspase counts (AID 1347080;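 active = compounds whose cell count with miR-34 switched on is under 0.7 times the count with it off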); details: A549 miR-34 inducible, Hoechst nuclei count, 48 h
[14] = survival rescue of mitochondrial mutant cells in low glucose, primary screen, MELAS cybrids, Rieske KO mouse fibroblasts, CellTiter-Glo (AID 1508586;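 active = mean z-score across replicates of 1.96 or higher in either the MELAS or the Rieske mutant cell line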;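 also: z relative to plate mean and SD of compound and empty wells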)
[15] = target: NAD(+) hydrolase SARM1 (Homo sapiens) (UniProt Q6SZW1); assay: SARM1 TIR NADase inhibitors, cell lysate, NAD-Glo luminescence (AID 1508614;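 active = compound whose remaining NAD level is above about 45 nM, limit read from the data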;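 also: higher remaining NAD means stronger inhibition of SARM1 NADase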); details: SAM-TIR HEK293T lysate NADase, at 1 µM, stronger effect = higher value
[16] = target: Mitogen-activated protein kinase 7 (Homo sapiens) (UniProt Q13164); assay: ERK5 transactivation activators in reporter cells, primary screen, cell-based, HTS (AID 1508626;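 active = luciferase signal above three times the same-plate solvent-only control wells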;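 also: luciferase driven by Gal4-ERK5 fusion binding five Gal4 sites before minimal TATA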); details: HeLa Gal4-ERK5 transactivation, 18 h, at 5 µM, stronger effect = higher value
F380Y = assay: modulators of BK channel variants, profiling panel, selectivity assay, cell-based, U2OS BacMam, thallium flux, beta subunits (AID 1259406); details: at 30 µM;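 also: initial slope of Thallos dye fluorescence rise after thallium is added; log ratio against the mean of 0.3% DMSO vehicle wells on the same plate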
F380Y/beta2Delta = assay: as above; details: at 30 µM
[17] = target: Calcium-activated potassium channel subunit alpha-1 (Homo sapiens) + Leucine-rich repeat-containing protein 26 (Homo sapiens) (UniProt Q12791+Q2I0M4); assay: as above; details: F380Y/Slo1WT/gamma1, at 30 µM
[18] = stronger effect = lower value, cell number ratio, induced over uninduced
[19] = measured here: relative caspase fold change +Dox/-Dox
[20] = measured here: total cells with miR-34 induction, stronger effect = lower value
[21] = measured here: total cells without miR-34 induction
[22] = MELAS cybrid survival, CellTiter-Glo 48 h, stronger effect = higher value
[23] = Rieske KO mouse fibroblast survival, CellTiter-Glo 72 h

Chain of 6-phosphogluconate dehydrogenase, decarboxylating (Homo sapiens) (P52209 whole entry, looked up): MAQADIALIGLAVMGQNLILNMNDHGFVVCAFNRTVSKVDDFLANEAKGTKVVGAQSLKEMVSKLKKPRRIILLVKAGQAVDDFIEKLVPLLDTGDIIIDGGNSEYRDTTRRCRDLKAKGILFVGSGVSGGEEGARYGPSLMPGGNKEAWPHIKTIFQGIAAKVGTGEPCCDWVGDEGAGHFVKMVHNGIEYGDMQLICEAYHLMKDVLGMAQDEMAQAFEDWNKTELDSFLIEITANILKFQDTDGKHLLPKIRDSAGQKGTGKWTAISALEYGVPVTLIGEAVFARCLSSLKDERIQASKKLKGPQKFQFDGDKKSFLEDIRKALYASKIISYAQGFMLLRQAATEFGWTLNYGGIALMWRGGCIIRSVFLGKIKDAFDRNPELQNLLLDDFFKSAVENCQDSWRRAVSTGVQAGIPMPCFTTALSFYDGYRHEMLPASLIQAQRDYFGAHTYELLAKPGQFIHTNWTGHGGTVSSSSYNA
Chain of Mitogen-activated protein kinase 7 (Homo sapiens) (Q13164 whole entry, looked up, the tested form may be a part): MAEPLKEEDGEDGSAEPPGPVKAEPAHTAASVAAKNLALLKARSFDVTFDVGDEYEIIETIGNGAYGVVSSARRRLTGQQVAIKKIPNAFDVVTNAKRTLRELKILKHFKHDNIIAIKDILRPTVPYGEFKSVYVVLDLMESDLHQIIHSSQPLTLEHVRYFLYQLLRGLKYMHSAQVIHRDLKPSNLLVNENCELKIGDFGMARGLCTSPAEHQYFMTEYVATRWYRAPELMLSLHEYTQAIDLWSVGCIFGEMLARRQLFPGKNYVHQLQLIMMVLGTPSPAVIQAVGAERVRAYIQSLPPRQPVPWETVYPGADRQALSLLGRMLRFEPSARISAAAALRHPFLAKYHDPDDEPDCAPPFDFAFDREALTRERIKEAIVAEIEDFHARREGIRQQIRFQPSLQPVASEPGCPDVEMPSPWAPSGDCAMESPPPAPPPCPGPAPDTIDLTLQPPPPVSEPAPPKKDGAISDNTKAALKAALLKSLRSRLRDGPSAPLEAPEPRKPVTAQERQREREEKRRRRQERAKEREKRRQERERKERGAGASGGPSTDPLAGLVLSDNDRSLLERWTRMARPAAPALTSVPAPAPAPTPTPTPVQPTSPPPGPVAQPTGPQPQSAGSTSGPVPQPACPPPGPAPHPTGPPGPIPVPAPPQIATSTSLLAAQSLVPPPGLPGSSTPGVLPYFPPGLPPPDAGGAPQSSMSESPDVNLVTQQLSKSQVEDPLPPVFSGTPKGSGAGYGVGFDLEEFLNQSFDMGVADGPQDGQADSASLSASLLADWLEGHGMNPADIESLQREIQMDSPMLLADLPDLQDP
Chain of NAD(+) hydrolase SARM1 (Homo sapiens) (Q6SZW1 whole entry, looked up, the tested form may be a part): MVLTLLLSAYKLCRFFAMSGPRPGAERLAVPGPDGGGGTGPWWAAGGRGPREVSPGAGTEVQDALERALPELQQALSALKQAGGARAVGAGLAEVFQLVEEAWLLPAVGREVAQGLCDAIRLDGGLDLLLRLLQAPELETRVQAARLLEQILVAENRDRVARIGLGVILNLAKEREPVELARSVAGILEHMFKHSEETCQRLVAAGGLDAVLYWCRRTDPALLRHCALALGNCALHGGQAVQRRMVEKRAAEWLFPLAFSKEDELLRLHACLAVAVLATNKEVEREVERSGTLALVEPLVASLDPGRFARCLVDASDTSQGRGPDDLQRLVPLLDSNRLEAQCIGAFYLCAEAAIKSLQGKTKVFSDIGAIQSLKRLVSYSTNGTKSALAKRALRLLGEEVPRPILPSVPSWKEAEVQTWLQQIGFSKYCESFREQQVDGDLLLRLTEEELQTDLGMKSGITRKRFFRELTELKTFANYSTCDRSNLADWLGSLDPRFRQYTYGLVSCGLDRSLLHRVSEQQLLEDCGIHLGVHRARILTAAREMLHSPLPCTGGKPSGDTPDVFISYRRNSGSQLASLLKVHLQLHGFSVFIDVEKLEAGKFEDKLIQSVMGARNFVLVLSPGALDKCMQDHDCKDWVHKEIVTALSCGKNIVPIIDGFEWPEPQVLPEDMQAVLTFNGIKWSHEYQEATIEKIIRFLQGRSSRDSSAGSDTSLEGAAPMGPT
Chain of Calcium-activated potassium channel subunit alpha-1 (Homo sapiens) + Leucine-rich repeat-containing protein 26 (Homo sapiens) (Q2I0M4 whole entry, looked up, one chain of several): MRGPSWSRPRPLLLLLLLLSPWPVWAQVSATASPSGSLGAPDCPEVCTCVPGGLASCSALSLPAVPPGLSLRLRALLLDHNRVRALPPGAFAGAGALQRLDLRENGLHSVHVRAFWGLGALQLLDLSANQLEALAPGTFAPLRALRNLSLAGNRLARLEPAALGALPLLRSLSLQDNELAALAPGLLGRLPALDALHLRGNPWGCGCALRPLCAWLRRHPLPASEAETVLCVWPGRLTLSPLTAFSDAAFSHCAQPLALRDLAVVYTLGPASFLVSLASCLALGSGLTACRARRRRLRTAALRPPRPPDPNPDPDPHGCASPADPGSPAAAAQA

CC(C)Oc1ccc2c(=O)c(-c3ccccc3)coc2c1
9370 and 9660: cell count [13, 21]
8700 and 8850: cell count [13, 20]
-0.279 (inactive) and 1.99 (active): z-score [14, 22]
-1.4% and 0.1%: nuclear beta-catenin stimulation ([4]; stimulation, at 2 µM)
active: inhibition of viability [9] 75.7% and 54.6% | viability decrease (inhibition) [10] 58.3% and 71%
inactive: inhibition [1] 3.56% | inhibition [2] 5.29% | fluorescence ratio [3] 1.04 | nuclear beta-catenin stimulation ([4]; at 10 µM) 1.8% and 1% | insulin secretion stimulation [5] 1.75% and -0.3% | viability decrease [6] 45.8% and -14.2% | tube area decrease [7] -10.2% and -25.5% | GLP1 secretion stimulation [8] -2.3% and -2.1% | viability decrease (inhibition) [11] 38.2% and 30.5% | inhibition [12] 8.55% | fold change [13, 18] 0.928 and 0.917 | remaining NAD [15] 10 nM | luciferase signal [16] 56 AU | log fold change Tl+ flux (F380Y) -0.0497 | log fold change Tl+ flux (F380Y/beta2Delta) -0.052 | log fold change Tl+ flux [17] -0.0126
1.09 and 1.31: fold change [13, 19]
0.976 and 0.611: z-score [14, 23]

CC(COc1ccccc1)NC(C)C(O)c1ccc(O)cc1 (stereo unspecified)
1.41 and 1.05: fold change [13, 19]
10800 and 9240: cell count [13, 21]
0.798: z-score [14, 23]
10000 and 8140: cell count [13, 20]
inactive: inhibition [1] -4.09% | inhibition [2] 1.81% | fluorescence ratio [3] 0.91 | nuclear beta-catenin stimulation ([4]; at 10 µM) 2.4% | insulin secretion stimulation [5] 3% | viability decrease [6] -3.4% | tube area decrease [7] 15.3% | GLP1 secretion stimulation [8] 2.4% | inhibition of viability [9] 18.7% | viability decrease (inhibition) [10] 42.3% | viability decrease (inhibition) [11] -4.6% | inhibition [12] 0.0758% | fold change [13, 18] 0.93 and 0.88 | z-score [14, 22] 0.843 | remaining NAD [15] 10 nM | luciferase signal [16] 72 AU | log fold change Tl+ flux (F380Y) -0.000146 | log fold change Tl+ flux (F380Y/beta2Delta) 0.0627 | log fold change Tl+ flux [17] -0.0341
-1%: nuclear beta-catenin stimulation ([4]; stimulation, at 2 µM)

CC(C)(C)NC[C@H](O)COc1nsnc1N1CCOCC1
0.4%: nuclear beta-catenin stimulation ([4]; stimulation, at 2 µM)
0.265 and 0.0861: z-score [14, 23]
inactive: inhibition [1] 0.45% | inhibition [2] 2.57% | fluorescence ratio [3] 0.98 | nuclear beta-catenin stimulation ([4]; at 10 µM) 2.1% | insulin secretion stimulation [5] 3.2% | viability decrease [6] 6.4% | tube area decrease [7] -8.3% | GLP1 secretion stimulation [8] 1.7% | inhibition of viability [9] -6.3% | viability decrease (inhibition) [10] -4.9% | viability decrease (inhibition) [11] -2.7% | inhibition [12] -2.5% | z-score [14, 22] 0.744 and 0.988 | remaining NAD [15] 10 nM | luciferase signal [16] 32 AU | log fold change Tl+ flux (F380Y) 0.0205 | log fold change Tl+ flux (F380Y/beta2Delta) 0.019 | log fold change Tl+ flux [17] 0.00124

Cc1onc(-c2ccccc2)c1-c1ccc(S(N)(=O)=O)cc1
8880 and 8040: cell count [13, 20]
-0.131 and 0.628: z-score [14, 23]
1.68 and 0.72: fold change [13, 19]
active: viability decrease (inhibition) [10] 54%
1.6%: nuclear beta-catenin stimulation ([4]; stimulation, at 2 µM)
9820 and 8900: cell count [13, 21]
inactive: inhibition [1] -1.19% | inhibition [2] -2.41% | fluorescence ratio [3] 0.93 | nuclear beta-catenin stimulation ([4]; at 10 µM) 1.5% | insulin secretion stimulation [5] -0.9% | viability decrease [6] -37.3% | tube area decrease [7] 32.7% | GLP1 secretion stimulation [8] 4.8% | inhibition of viability [9] 33.5% | viability decrease (inhibition) [11] 32.5% | inhibition [12] -1.63% | fold change [13, 18] 0.904 and 0.903 | z-score [14, 22] -0.154 and 0.659 | luciferase signal [16] 64 AU | log fold change Tl+ flux (F380Y) 0.0649 | log fold change Tl+ flux (F380Y/beta2Delta) 0.0548 | log fold change Tl+ flux [17] 0.00659
